# In PubChem BioAssay:
# “And” between values parts separate entries of the source, which are not always exact repeats. Identical values can stand only once. The source made the active and inactive calls. Unless noted, the rule behind the calls is not given here.
# Legend:
# [1] = resazurin metabolic signal in HepG2 cells – cell-based, resazurin fluorescence, 24 h, PK04 Diversity Set, profiling panel (AID 1172); conditions: HepG2 viability, higher = more signal
# [2] = budding yeast growth changes without added modifier – OD600, strain BY4716, 24 h, basal condition, primary screen (AID 1173); conditions: S. cerevisiae BY4716 growth, OD600, 24 h; higher = more signal, called active from +8 up or from −8 down
# [3] = viability profiling in MM1S myeloma cells – cell-based, resazurin fluorescence, basal, 24 h, PK04 Diversity Set, profiling panel (AID 1174); conditions: higher = more signal, called active from +8 up or from −8 down;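 note: MM1S multiple myeloma cell line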
# [4] = molecular target: Dihydroorotate dehydrogenase (quinone), mitochondrial (Plasmodium falciparum (isolate 3D7)) (UniProt Q08210); experiment: inhibition of P. falciparum DHODH – biochemical, C-terminal His tag, absorbance 600 nm, primary screen (AID 1175); conditions: PfDHODH enzyme, DCIP absorbance 600 nm; higher = more signal, called active from +8 up or from −8 down;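 note: recombinant parasite enzyme with a five histidine tag at its C terminus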
# Sequence of Dihydroorotate dehydrogenase (quinone), mitochondrial (Plasmodium falciparum (isolate 3D7)) (Q08210 whole entry, looked up): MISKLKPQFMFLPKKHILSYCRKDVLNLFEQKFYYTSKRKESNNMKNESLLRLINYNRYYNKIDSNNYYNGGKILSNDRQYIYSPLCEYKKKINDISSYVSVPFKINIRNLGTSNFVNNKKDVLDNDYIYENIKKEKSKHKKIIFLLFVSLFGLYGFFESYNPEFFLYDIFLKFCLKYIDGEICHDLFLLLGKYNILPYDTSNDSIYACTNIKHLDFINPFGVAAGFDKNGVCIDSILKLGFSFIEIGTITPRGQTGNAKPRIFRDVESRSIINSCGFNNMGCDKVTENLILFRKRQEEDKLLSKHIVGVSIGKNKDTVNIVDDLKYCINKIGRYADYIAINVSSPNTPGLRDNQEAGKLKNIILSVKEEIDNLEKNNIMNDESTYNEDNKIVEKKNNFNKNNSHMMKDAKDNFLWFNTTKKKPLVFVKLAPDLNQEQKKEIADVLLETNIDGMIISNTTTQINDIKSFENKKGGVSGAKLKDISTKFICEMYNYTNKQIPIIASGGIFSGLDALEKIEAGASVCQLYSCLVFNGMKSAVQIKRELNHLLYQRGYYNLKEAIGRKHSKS
# [5] = inhibition of PAO1 biofilm formation – strain PAO1, LB-PBS medium, absorbance 600 nm, primary screen (AID 1176); conditions: P. aeruginosa PAO1 growth/biofilm, A600, 12 h; higher = more signal
# [6] = growth modulation of vineyard yeast isolate – strain RM11-1a, OD600, basal, 24 h, primary screen (AID 1177);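 note: cultures grown under basal conditions with no added stressor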; conditions: S. cerevisiae RM11-1a growth, OD600, 24 h; higher = more signal, called active from +8 up or from −8 down
# [7] = growth of efflux-deficient E. coli DRC39 – strain DRC39, OD650, 24 h, E. coli filamentation inducers, primary screen (AID 1178);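 note: growth measured as culture turbidity by optical density at 650 nm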; conditions: E. coli DRC39 acrAB, higher = more signal, called active from +8 up or from −8 down
# [8] = growth of efflux-deficient E. coli DRC39 – strain DRC39, OD650, 48 h, E. coli filamentation inducers, primary screen (AID 1179);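 note: screen aims at cell division blockers that make cells filament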; conditions: E. coli DRC39 delta-acrAB growth, higher = more signal, called active from +8 up or from −8 down
# [9] = viability profiling in RPMI8226 myeloma cells – cell-based, resazurin fluorescence, basal, 24 h, PK04 Diversity Set, profiling panel (AID 1180); conditions: higher = more signal;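 note: RPMI8826 multiple myeloma cell line at 5000 cells per well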
# [10] = molecular target: E3 ubiquitin-protein ligase XIAP (Homo sapiens) (UniProt P98170); experiment: small molecules binding XIAP protein – biophysical, small-molecule microarray, fluorescence 635 nm, primary screen (AID 1181); conditions: higher = more signal;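 note: score merges 667 nm emission and signal to noise over triplicate slides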
# Sequence of E3 ubiquitin-protein ligase XIAP (Homo sapiens) (P98170 whole entry, looked up, the tested form may be a part): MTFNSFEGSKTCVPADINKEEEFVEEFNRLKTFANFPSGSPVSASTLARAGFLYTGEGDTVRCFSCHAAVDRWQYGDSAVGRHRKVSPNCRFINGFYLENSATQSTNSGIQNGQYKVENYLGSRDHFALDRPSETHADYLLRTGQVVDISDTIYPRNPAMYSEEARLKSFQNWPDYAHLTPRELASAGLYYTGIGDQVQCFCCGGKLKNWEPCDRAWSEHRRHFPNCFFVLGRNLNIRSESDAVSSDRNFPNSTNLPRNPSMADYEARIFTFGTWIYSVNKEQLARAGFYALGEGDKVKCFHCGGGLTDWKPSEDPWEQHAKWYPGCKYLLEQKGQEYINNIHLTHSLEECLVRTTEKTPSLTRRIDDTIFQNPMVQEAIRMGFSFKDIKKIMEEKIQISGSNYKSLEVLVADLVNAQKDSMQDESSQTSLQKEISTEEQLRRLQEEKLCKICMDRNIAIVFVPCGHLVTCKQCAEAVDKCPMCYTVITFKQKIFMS
# [11] = tested on: XIP peptide (Xip251-270) binding; experiment: XIP fragment 251-270 binding compounds – biochemical, small-molecule microarray, fluorescence 635/667 nm, 0.1 µg/mL protein, primary screen (AID 1182); conditions: fluorescent protein binding, 635 nm, higher = more signal, called active from +8 up or from −8 down
# XIP peptide (Xip251-270) = experiment: compounds binding XIP fragment 251-270 – biochemical, small-molecule microarray, fluorescence 635/667 nm, 0.5 µg/mL protein, primary screen (AID 1183); conditions: fluorescence 635 nm, higher = more signal
# [12] = blood-stage malaria parasite viability loss – strain 3D7, DAPI fluorescence, 100 nL, primary screen (AID 1184);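 note: parasites grown inside human red blood cells in medium with human serum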; conditions: P. falciparum 3D7 growth, 3 d, higher = more signal
# [13] = molecular target: Homeobox protein Hox-A13 (Mus musculus) (UniProt Q62424); experiment: disruptors of Hoxa13 oligonucleotide interaction – biochemical, fluorescence polarization, labeled oligonucleotide, primary screen (AID 1185); conditions: Hoxa13:DNA binding, 15 min, higher = more signal, called active from +8 up or from −8 down
# Sequence of Homeobox protein Hox-A13 (Mus musculus) (Q62424 whole entry, looked up): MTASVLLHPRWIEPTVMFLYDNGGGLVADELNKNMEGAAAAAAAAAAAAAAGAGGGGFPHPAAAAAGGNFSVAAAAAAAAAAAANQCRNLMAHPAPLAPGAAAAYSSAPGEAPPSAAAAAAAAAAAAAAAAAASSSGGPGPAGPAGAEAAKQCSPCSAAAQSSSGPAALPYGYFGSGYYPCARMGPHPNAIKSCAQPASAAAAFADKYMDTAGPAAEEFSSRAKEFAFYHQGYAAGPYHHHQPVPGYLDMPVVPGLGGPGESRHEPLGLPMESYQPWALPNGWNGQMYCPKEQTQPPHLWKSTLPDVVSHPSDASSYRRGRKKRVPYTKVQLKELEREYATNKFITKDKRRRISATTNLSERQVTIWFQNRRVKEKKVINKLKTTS
# [14] = blockers of DNA damage checkpoint Chk1 activation – imaging, HeLa, hydroxyurea, phospho-Chk1 antibody, percent positive cells, primary screen (AID 1186); conditions: hydroxyurea-induced phospho-Chk1 immunofluorescence imaging, higher = more signal
# [15] = blockers of DNA damage checkpoint Chk1 activation – imaging, HeLa, hydroxyurea, phospho-Chk1 nuclear intensity, primary screen (AID 1187); conditions: hydroxyurea-induced phospho-Chk1 immunofluorescence imaging, higher = more signal
Compound,z-score [1],z-score [2],z-score [3],composite z-score [4],z-score [5],z-score [6],z-score [7],z-score [8],z-score [9],composite z-score [10],composite z-score [11],composite z-score (XIP peptide (Xip251-270)),z-score [12],z-score [13],z-score [14],z-score [15]
COC(=O)c1c2oc(c1C(=O)OC)C(=O)N[C@@H](Cc1ccccc1)Cn1cc(nn1)C1(CCCCC1)NC(=O)N[C@H](CO)CC2,1.61 and 1.46,-4.6 (inactive) and 0.628 (inactive),0.74 (inactive) and 2.29 (inactive),0.338 (inactive) and 0.282 (inactive),1.33 (inactive) and 0.997 (inactive),-0.0882 (inactive) and -0.376 (inactive),1.89 (inactive) and 0.153 (inactive),1.56 (inactive) and 0.279 (inactive),0.688 and 2.64,0.065 and -0.0187,0.398 (inactive) and -0.338 (inactive),0.762 and 0.215,0.53 and 1.25,-4.76 (inactive) and -2.08 (inactive),-0.496 (inactive) and 0.267 (inactive),0.184 (inactive) and 0.279 (inactive)
C[N+](C)(C)CCCCCCNC(=O)[C@@H]1C[C@@H]2C(=O)N[C@@H](CCCC[N+](C)(C)C)C(=O)N2[C@@H]1c1ccc(O)cc1,0.104 and 0.822,0.292 (inactive) and 0.384 (inactive),0.436 (inactive) and 0.422 (inactive),-0.792 (inactive) and -0.983 (inactive),-0.462 (inactive) and 0.0499 (inactive),1.06 (inactive) and 1.11 (inactive),0.52 (inactive) and -0.04 (inactive),0.801 (inactive) and -0.431 (inactive),0.608 and -0.287,-0.277 and -0.227,0.134 (inactive) and 0.316 (inactive),0.907 and 0.898,0.202 and -0.0272,-0.929 (inactive) and -2.3 (inactive),0.556 (inactive) and 0.31 (inactive),0.424 (inactive) and 0.327 (inactive)
C[N+](C)(C)CCCCCCNC(=O)[C@H]1C[C@H]2C(=O)N[C@@H](CCCC[N+](C)(C)C)C(=O)N2[C@H]1c1cccc(OCCO)c1,-0.402 and -0.0872,-0.255 (inactive) and 0.763 (inactive),0.737 (inactive) and -0.541 (inactive),-2.69 (inactive) and -1.29 (inactive),-0.366 (inactive) and 0.146 (inactive),0.297 (inactive) and 1.2 (inactive),1.04 (inactive) and -0.0715 (inactive),1.47 (inactive) and -0.451 (inactive),0.455 and -1.29,-0.0553 and -0.0559,0.421 (inactive) and 1.17 (inactive),0.691 and 0.903,0.11 and 0.17,-2.01 (inactive) and -2.31 (inactive),0.247 (inactive) and 0.199 (inactive),0.316 (inactive) and -0.109 (inactive)
C[C@@]1([C@@H](NC(=O)Cc2ccccc2)c2ccc(-c3ccccc3)cc2)C[C@H]1C1CCCCC1,-1.11 and 1.82 and -1,0.332 (inactive) and 0.351 (inactive) and 1.3 (inactive),-0.506 (inactive) and 1.03 (inactive) and -1.05 (inactive),-4.04 (inactive) and -0.594 (inactive) and -0.535 (inactive),2.92 (inactive) and 1.4 (inactive) and 1.18 (inactive),1.75 (inactive) and 0.465 (inactive) and 1.58 (inactive),-0.305 (inactive) and -0.278 (inactive) and -1.43 (inactive),-0.0393 (inactive) and -0.777 (inactive) and -0.74 (inactive),-3.36 and 2.84 and -1.47,0.102 and 0.0464 and -0.02,0.142 (inactive) and -0.175 (inactive) and -0.0036 (inactive),0.0261 and -0.867 and 0.444,-1.3 and -0.345 and -1.39,1.49 (inactive) and -0.249 (inactive) and -1.63 (inactive),0.641 (inactive) and 0.338 (inactive) and 0.416 (inactive),1.03 (inactive) and 0.448 (inactive) and -0.21 (inactive)
C[N+](C)(C)CCCCNC(=O)[C@H]1C[C@H]2C(=O)N[C@@H](CCCC[N+](C)(C)C)C(=O)N2[C@H]1c1cccc(OCCO)c1,-0.114 and -3.58,0.315 (inactive) and -0.201 (inactive),-1.18 (inactive) and -1.75 (inactive),-27.2 (active) and -30.4 (active),0.187 (inactive) and 0.23 (inactive),0.152 (inactive) and -0.406 (inactive),-0.93 (inactive) and -1 (inactive),-1.32 (inactive) and -1.66 (inactive),-1.16 and -0.819,0.0159 and 0.136,1.64 (inactive) and 0.768 (inactive),0.921 and 0.684,0.211 and -0.244,-1.74 (inactive) and -2.51 (inactive),-0.885 (inactive) and -0.42 (inactive),-0.771 (inactive) and -0.16 (inactive)
C=CCN(CCCCC)C(=O)C1N(CCCCCCO)C(=O)C2C(C(=O)O)C3C=CC21O3 (stereo not given),-0.382 and -0.569,-0.0594 (inactive) and -0.411 (inactive),-0.847 (inactive) and -0.718 (inactive),0.0615 (inactive) and -0.082 (inactive),0.0809 (inactive) and -0.966 (inactive),-0.42 (inactive) and -0.52 (inactive),0.554 (inactive) and -0.272 (inactive),0.44 (inactive) and -0.188 (inactive),-0.772 and -0.735,-0.152 and 0.0785,0.0579 (inactive) and 0.042 (inactive),0.69 and 0.714,2.33 and 1.76,-1.18 (inactive) and -1.07 (inactive),0.99 (inactive) and 1.26 (inactive),0.616 (inactive) and 0.8 (inactive)
CC(CO)N1C(=O)[C@@H]2C3C(=O)OCCC=C[C@H]3OC23C=CCN(c2ccc4ccccc4c2)C(=O)[C@@H]13 (stereo not given in full),-0.406 and 0.0336,0.425 (inactive) and -0.0343 (inactive),-0.832 (inactive) and -0.602 (inactive),-5.1 (inactive) and -0.281 (inactive),-0.0837 (inactive) and -0.649 (inactive),1.44 (inactive) and -0.636 (inactive),-0.881 (inactive) and -0.593 (inactive),-0.987 (inactive) and -0.714 (inactive),-0.406 and -0.233,0.172 and 0.232,0.62 (inactive) and -0.143 (inactive),0.713 and 0.135,-0.526 and 0.0547,-6.14 (inactive) and -5.9 (inactive),-0.437 (inactive) and 0.0615 (inactive),0.0032 (inactive) and 0.0969 (inactive)
COC(=O)[C@@]1(Cc2ccc(OC)cc2)[C@H]2c3cc(C(=O)N(C)C)n(Cc4ccc(O)c(OC)c4)c3C[C@H]2CN1C(=O)c1ccccc1,0.613 and -0.518,1.5 (inactive) and 1.69 (inactive),-0.475 (inactive) and -1.77 (inactive),0.243 (inactive) and 0.355 (inactive),-0.499 (inactive) and -0.347 (inactive),0.884 (inactive) and 1.29 (inactive),0.247 (inactive) and 0.423 (inactive),-0.128 (inactive) and -0.102 (inactive),0.381 and -2.92,-0.207 and 0.277,0.371 (inactive) and 0.389 (inactive),0.594 and 0.642,-1.65 and -1.56,-5.37 (inactive) and -3.28 (inactive),0.402 (inactive) and -0.804 (inactive),0.504 (inactive) and -0.921 (inactive)
C=CCN(C(=O)C1N(c2c(Cl)cccc2CO)C(=O)C2C(C(=O)O)C3C=CC21O3)C(C)(C)C (stereo not given),0.0972 and 0.393,0.134 (inactive) and -0.493 (inactive),-0.0453 (inactive) and 1.02 (inactive),-0.395 (inactive) and -0.725 (inactive),-0.497 (inactive) and 0.053 (inactive),0.42 (inactive) and -1.92 (inactive),0.0114 (inactive) and 1.34 (inactive),-0.228 (inactive) and 1.65 (inactive),-0.338 and 0.957,-0.217 and -0.113,0.13 (inactive) and -0.96 (inactive),0.106 and -0.591,-1.76 and 0.0813,-1.56 (inactive) and 0.87 (inactive),-0.198 (inactive) and -0.391 (inactive),0.0398 (inactive) and 1.14 (inactive)
C#CCN1C(/C=C/c2ccccc2)C(=O)OC[C@H]1c1ccccc1 (stereo not given in full),0.0256 and 1.82,-5.79 (inactive) and -4.84 (inactive),0.911 (inactive) and 0.42 (inactive),-3.42 (inactive) and -0.43 (inactive),-0.73 (inactive),-2.77 (inactive) and -0.151 (inactive),2.04 (inactive) and 0.715 (inactive),0.639 (inactive) and -0.294 (inactive),0.681 and 1.36,0.0727 and -0.0871,-0.538 (inactive) and 0.237 (inactive),-0.0814 and 0.83,-2.32 and -1.18,0.468 (inactive) and -2.46 (inactive),-0.322 (inactive) and 0.0385 (inactive),-0.322 (inactive) and -0.239 (inactive)
